Reference: PubChem BioAssay (NCATS)
Records with an inconclusive call do not appear. Activity calls are given as the source filed them. Calls follow the shape of the dose curve; as a rule, active = well fitted curve in the direction sought with a large enough effect; inconclusive = small, poorly fitted or top-dose-only effect, or another doubt; inactive = no such curve, though single readings can be large; an effect the other way counts as inactive or inconclusive.

Legend:
[1] = target: Rap guanine nucleotide exchange factor 3 (Homo sapiens) (UniProt O95398); experiment: Confirmatory qHTS for agonist of cAMP-regulated guanine nucleotide exchange factor 3 (EPAC1) (AID 1645881);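 also: EPAC1 catalysed release of BODIPY-GDP from Rap1B seen as fluorescence loss; nearly all actives have a fitted effect of over 75% in size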
[2] = target: Rap guanine nucleotide exchange factor 4 (Homo sapiens) (UniProt Q8WZA2); experiment: Confirmatory qHTS for agonist of cAMP-regulated guanine nucleotide exchange factor 4 (EPAC2) (AID 1645884);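 also: nucleotide exchange releases bodipy-GDP from Rap1 and this lowers its fluorescence; nearly all actives have a fitted effect of over 65% in size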
[3] = target: Rap guanine nucleotide exchange factor 3 (Homo sapiens) (UniProt O95398); experiment: Counterscreen qHTS for antagonist of cAMP-regulated guanine nucleotide exchange factor 3 (EPAC1) (AID 1645888);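 also: fluorescence loss as bound BODIPY-GDP is released from Rap1B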
How it was run: (§1)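 Rap1B–BODIPY-GDP (250 nM) with 50 uM GDP; compounds pin-transferred to 9.74 nM–152 uM final (activator) or from 7.32 nM upwards (inhibitor). Fluorescence Ex/Em 480/540 nm read at 5 and 30 min, then after adding cAMP or buffer, at room temperature.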

[4] = target: Rap guanine nucleotide exchange factor 3 (Homo sapiens) (UniProt O95398); experiment: Counterscreen qHTS for agonist of cAMP-regulated guanine nucleotide exchange factor 3 (EPAC1) (AID 1645889); also: nearly all actives have a fitted effect of over 40% in size
How it was run: as §1

Measured: Potency

Sequence of Rap guanine nucleotide exchange factor 3 (Homo sapiens) (O95398 whole entry, looked up): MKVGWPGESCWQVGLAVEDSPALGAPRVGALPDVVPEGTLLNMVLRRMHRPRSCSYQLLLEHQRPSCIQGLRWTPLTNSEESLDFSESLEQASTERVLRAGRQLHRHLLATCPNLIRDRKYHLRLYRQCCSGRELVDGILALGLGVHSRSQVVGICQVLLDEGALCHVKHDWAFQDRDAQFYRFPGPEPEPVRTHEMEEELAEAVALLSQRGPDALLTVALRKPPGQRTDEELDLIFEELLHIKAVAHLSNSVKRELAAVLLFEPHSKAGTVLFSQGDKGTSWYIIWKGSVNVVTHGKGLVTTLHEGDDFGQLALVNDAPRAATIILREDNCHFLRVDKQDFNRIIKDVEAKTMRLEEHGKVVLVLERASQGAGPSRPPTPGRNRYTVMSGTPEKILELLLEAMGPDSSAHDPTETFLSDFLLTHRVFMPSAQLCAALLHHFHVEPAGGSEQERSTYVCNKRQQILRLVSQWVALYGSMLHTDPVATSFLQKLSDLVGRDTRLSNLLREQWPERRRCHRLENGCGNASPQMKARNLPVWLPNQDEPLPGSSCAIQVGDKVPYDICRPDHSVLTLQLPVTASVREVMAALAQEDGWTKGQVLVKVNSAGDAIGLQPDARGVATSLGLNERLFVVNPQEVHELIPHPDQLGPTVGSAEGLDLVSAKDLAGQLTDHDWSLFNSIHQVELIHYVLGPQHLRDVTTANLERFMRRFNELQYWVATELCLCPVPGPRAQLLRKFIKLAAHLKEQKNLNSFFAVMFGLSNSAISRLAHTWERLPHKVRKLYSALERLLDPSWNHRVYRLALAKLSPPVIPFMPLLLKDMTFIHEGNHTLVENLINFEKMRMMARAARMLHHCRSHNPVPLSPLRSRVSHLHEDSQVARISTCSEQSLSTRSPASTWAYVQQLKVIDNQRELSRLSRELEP
Sequence of Rap guanine nucleotide exchange factor 4 (Homo sapiens) (Q8WZA2 whole entry, looked up): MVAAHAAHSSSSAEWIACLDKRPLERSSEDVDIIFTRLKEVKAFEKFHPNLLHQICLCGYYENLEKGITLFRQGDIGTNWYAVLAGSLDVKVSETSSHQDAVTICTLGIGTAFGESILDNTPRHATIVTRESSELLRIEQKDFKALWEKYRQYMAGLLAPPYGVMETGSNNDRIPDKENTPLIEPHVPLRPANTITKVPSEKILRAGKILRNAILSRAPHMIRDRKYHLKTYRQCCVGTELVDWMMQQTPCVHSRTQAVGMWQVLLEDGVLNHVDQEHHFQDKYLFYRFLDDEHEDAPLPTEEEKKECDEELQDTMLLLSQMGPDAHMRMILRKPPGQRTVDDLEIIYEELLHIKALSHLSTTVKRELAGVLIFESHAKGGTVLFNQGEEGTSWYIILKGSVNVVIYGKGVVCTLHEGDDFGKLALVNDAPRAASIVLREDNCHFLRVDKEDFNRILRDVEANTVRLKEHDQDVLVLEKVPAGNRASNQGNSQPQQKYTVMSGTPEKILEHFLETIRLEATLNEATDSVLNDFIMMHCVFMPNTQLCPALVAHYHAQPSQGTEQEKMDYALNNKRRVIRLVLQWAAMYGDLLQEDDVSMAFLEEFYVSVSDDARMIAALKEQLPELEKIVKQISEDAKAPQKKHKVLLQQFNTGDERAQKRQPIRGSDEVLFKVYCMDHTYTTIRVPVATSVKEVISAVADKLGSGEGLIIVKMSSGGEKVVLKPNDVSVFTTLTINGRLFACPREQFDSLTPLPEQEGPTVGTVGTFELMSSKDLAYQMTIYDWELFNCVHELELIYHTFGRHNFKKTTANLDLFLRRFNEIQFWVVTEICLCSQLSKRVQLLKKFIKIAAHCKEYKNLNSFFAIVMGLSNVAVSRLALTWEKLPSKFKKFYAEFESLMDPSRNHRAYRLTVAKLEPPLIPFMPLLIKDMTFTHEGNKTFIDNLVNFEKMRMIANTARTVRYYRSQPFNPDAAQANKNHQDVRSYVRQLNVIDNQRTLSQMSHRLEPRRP

O=C1NCN(c2ccccc2)C12CCN(C(c1cc3ccccc3o1)c1nnnn1C1CCCCC1)CC2 (stereo not drawn)
inactive: all assays above

O=[N+]([O-])c1ccc(N(CCO)CCO)c2c1no[n+]2[O-]
inactive: all assays above
